Reference: the supplement of paper PMC10338343

Test system: MILI (PIWIL2) piRISC loaded with L1MC piRNA (26 nt)
Assay: pre-steady-state target cleavage rate (min^-1); guide: L1MC piRNA 5'p-UAACUAAAUACUAUGCAAGCUGUAGG; MIWI and MILI are mouse PIWI proteins and EfPiwi is from a freshwater sponge; tags in brackets are library labels; higher = faster piRNA-guided slicing of the target
Settings: auxiliary factor: none (no GTSF1)
In short: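 Cleave-'n-Seq: a transcribed, DNA-blocked target RNA library (0.1 nM) was mixed with 1 nM active affinity-purified piRISC carrying one synthetic guide, with or without 500 nM GTSF1 partner protein, in HEPES–potassium acetate buffer at 33 °C for 0–8 or 0–960 min. Uncleaved targets were sequenced and normalised to depth and to weakly complementary targets. Three trials were pooled, and k3 was capped at 0.0001 min^-1. The pre-steady-state cleavage rate came from a burst-and-steady-state fit.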

pre-steady-state target cleavage rate, < 0.0001:
UCCUGGAUGUCGAACCAUAGUCAUUUAGUUA, UCCUGGAUGUCGAUGCAUUGUAAUUAGUUA, UCCUGGAUGUCGAACGUUAGUAUUUGUUA, UCCUGGAUCAGCUACGAUAGUAUUUUCAAA, UCCUGGAUGUCGAACGUUAGUAUAUUGUUA, UCCUGGAUGUCGAACCAUACAAUUUAGUUA, UCCUGGAUGUCGAUCCAUAGUAUUUUGUUA
